Shown are actives, neighbours in structure and some others; about 4.8% of the full set was active somewhere.
SMARCA2 act – activators of SMARCA2 function; MG213 cells, MMTV-luciferase reporter, dexamethasone, overnight; activation, % at 9.1 µM; actives 1% (n = 370,000); AID 652017; in the data active = activation above about 7.8%
DAX1 inh-1 – NR0B1 (DAX1) inhibition; P51843; HEK293 Gal4-DAX1 luciferase reporter, luminescence; inhibition, % at 6.75 µM; AID 504766; actives 0.99% (n = 340,000);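 active = inhibition above the mean over all tested compounds plus 3 SD, cut at about 4.2% in these data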;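 note: inhibition shows as a rise in luminescence from relieved DAX1 repression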
DAX1 inh-2 – blocks DAX1 repression of SF-1 activated StAR promoter; HEK293T StAR-luciferase reporter, SF-1/DAX-1 repression relief; inhibition, % at 6.8 µM; actives 1.1% (n = 370,000);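 active = inhibition above the mean over all tested compounds plus 3 SD, cut at about 3.6% in these data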;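 note: higher inhibition means more luminescence from relief of DAX-1 repression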
hcDAF-12 act – H. contortus DAF-12 activation, primary screen; activation, % at 6.8 µM; HEK293 hcDAF-12 lit1-tk-luc reporter, luminescence; 0% DMSO, 100% Δ7-dafachronic acid; actives 1.4% (n = 370,000);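 active = activation above the mean of all tested compounds plus 3 SD, cut at about 5.5% in these data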
hgDAF-12 ag – agonists of H. glycines DAF-12 nuclear receptor. actives 1.8% (n = 370,000). AID 687014. HEK293 GAL4-hgDAF12 UAS-luciferase reporter, agonist luminescence; normalized to butyrate control. activation, % at 6.8 µM;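 active = activation above a cutoff set at the mean of all screened compounds plus 3 SD, cut at about 10% in these data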
ssDAF-12 act – activators of S. stercoralis DAF-12 nuclear receptor; AID 652126; HEK293 ssDAF-12/GRIP1 lit1-tk-luc reporter, luminescence; % of 3 µM dafachronic acid response; actives 1% (n = 370,000); activation, % at 6.8 µM;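 active = activation above the mean over all tested compounds plus 3 SD, cut at about 0.9% in these data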
hgDAF12 conf – confirmation of H. glycines DAF-12 agonists; shares compounds with hgDAF-12 ag; actives 80% (n = 3,300); HEK293 GAL4-hgDAF12 luciferase reporter, agonist mode; percent of butyrate response; activation, % at 6.8 µM;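 active = mean activation over triplicate wells above the hit cutoff derived from the earlier primary screen, cut at about 11% in these data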
LXR ag 2 – LXR-beta agonism as DAF-12 counter-screen. shares compounds with hgDAF-12 ag. HEK293 Gal4-LXR luciferase reporter, 24 h. activation, % at 6.8 µM. 3,300 tested, under 10 active. AID 743051;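 active = mean activation of the triplicate above a set limit carried over from the primary screen, none filed active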
Target sequence (P55055 whole entry, looked up, the tested form may be a part): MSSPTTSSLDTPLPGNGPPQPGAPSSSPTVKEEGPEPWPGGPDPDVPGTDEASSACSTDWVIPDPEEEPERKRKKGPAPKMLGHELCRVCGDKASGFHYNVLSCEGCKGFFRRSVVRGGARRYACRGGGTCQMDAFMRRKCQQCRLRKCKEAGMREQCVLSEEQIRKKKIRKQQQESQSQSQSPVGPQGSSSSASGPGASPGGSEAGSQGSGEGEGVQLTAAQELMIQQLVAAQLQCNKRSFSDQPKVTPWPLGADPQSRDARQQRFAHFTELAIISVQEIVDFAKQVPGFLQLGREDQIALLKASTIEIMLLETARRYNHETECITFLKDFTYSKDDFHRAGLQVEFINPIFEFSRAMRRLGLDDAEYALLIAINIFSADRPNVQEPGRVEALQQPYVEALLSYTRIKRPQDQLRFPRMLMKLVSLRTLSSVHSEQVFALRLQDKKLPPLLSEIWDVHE
Of the large screens only hits and unclear results are named; the others gave an inactive call (follow-up assays come after a bar, where shown).

CC(Sc1nnc(NCc2ccccc2)s1)C(=O)Nc1ccc2c(c1)C(=O)c1ccccc1C2=O (configuration not stated)	hgDAF-12 ag 15.2 | hgDAF12 conf inactive | LXR ag 2 inactive
Cc1ccc(C)c(OCc2nc(-c3cccnc3)no2)c1	none
COc1ccccc1/C=N\N=C(\N)c1ccccn1	DAX1 inh-2 3.9, hcDAF-12 act 6.0, hgDAF-12 ag 13, ssDAF-12 act 1.1 | hgDAF12 conf 14 | LXR ag 2 inactive
COc1cccc(CNC(=O)[C@H]2CCCN2C(=O)[C@H]2CCCN2C(=O)c2ccc(C)cc2)c1	none (no result: DAX1 inh-1)
CC(c1ccc(NC(=O)OC(C)(C)C)cc1)c1cn(C)c2ccccc12 (configuration not stated)	hcDAF-12 act 5.7, hgDAF-12 ag 13.5 (no result: DAX1 inh-1) | hgDAF12 conf inactive | LXR ag 2 inactive
O=C(CSc1ccc(F)cc1)Nc1ccc(Br)cc1	hgDAF-12 ag 16 | hgDAF12 conf 12 | LXR ag 2 inactive
Nc1ccc(N=Nc2ccccc2)c(N)n1	DAX1 inh-2 4.1, hgDAF-12 ag 16 | hgDAF12 conf 13 | LXR ag 2 inactive
COc1cc(NC(=O)NC2CCCCN(Cc3cccc(Cl)c3)C2=O)cc(OC)c1 (configuration not stated)	none (no result: DAX1 inh-1)
CCCc1nc2cc(C)c(Br)c(C)n2c1Cc1ccc(OC)cc1C	none (no result: DAX1 inh-1)
O=C(Nc1ccccc1Oc1ccccc1)c1cc([N+](=O)[O-])ccc1Cl	none
COC(=O)C1=C(C)N(Cc2cccc(C(F)(F)F)c2)C(=NCC2CC2)NC1c1ccc(F)cc1 (configuration not stated)	none (no result: DAX1 inh-1)
CS(=O)(=O)N1N=C(c2ccc(Br)cc2)CC1c1cccs1 (configuration not stated)	hgDAF-12 ag 14 | hgDAF12 conf inactive | LXR ag 2 inactive
CN(C)c1ccc(/C=C2\CCCCC2=O)cc1	hgDAF-12 ag 17.7 | hgDAF12 conf 14.4 | LXR ag 2 inactive
CCOC(=O)c1csc(NC(=O)C2CCCN(S(=O)(=O)c3ccccc3[N+](=O)[O-])C2)n1 (configuration not stated)	none (no result: DAX1 inh-1)
COC(=O)[C@]12C[C@H](CC(=O)N3CCOCC3)C(=O)N(CCC3=CCCCC3)C1=C[C@H](C1CCCC1)O[C@@H]2C	none (no result: DAX1 inh-1)
COc1cccc2c1C(=O)O/C2=C/c1ccc2c(c1)OCO2	hgDAF-12 ag 16.3, ssDAF-12 act 1.2 | hgDAF12 conf 14.3 | LXR ag 2 inactive
CCC(C)NC(=O)C1CCN(S(=O)(=O)c2ccc3[nH]c(=O)oc3c2)CC1 (configuration not stated)	none (no result: DAX1 inh-1)
CCCCCCCCN1C(=O)[C@@H](CC(=O)N2CCN(C(=O)OCC)CC2)C[C@@]2(C(=O)OC)C1=C[C@H](COCc1ccccc1)O[C@@H]2C	none (no result: DAX1 inh-1)
COC(=O)C1CN(Cc2ccccc2)CCS(=O)(=O)N1Cc1cn(Cc2cccc(Cl)c2)nn1 (configuration not stated)	none (no result: DAX1 inh-1)
COc1cccc2cc(-c3ccccc3)c(=O)oc12	hcDAF-12 act 5.8, hgDAF-12 ag 16 | hgDAF12 conf 14 | LXR ag 2 inactive
COc1ccc(OCc2cc(C(=O)N(C)CC3CCCCO3)no2)c(Cl)c1 (configuration not stated)	none
C[C@H](O)[C@@H]1C(=O)N2CCc3c([nH]c4c(-c5ccccc5)cccc34)[C@@H]2C[C@@H]1N(C)C(=O)/C=C/c1ccccc1	none (no result: DAX1 inh-1)
CCOC(=O)C1=NOC(C(=O)NC2CCCC2)(C(=O)C2CC2)C1 (configuration not stated)	none (no result: DAX1 inh-1)
CC12CCC(C(=O)Nc3nc4ccccc4s3)(OC1=O)C2(C)C (configuration not stated)	hgDAF-12 ag 13 | hgDAF12 conf inactive | LXR ag 2 inactive
Oc1ccc(/C=N/NC(=S)Nc2cccnc2)cc1	hgDAF-12 ag 15 | hgDAF12 conf 11 | LXR ag 2 inactive
C[C@@H]1COc2cc(Br)ccc2S(=O)(=O)N1Cc1cn(CC2CCCCC2)nn1	none (no result: DAX1 inh-1)
O=C(N[C@H](C(=O)N1CCC[C@H]1C(=O)NC1CCCC1)C1CCCCC1)c1ccc(Cl)c(Cl)c1	none (no result: DAX1 inh-1)
O=C(Nc1ccc(F)cc1)C(c1ccncc1)N1CCN(C(=O)c2ccco2)CC1 (configuration not stated)	none (no result: DAX1 inh-1)
Nc1ccc(-c2nc3ccc(-c4nc5ccccc5o4)cc3[nH]2)cc1	none
CC(=O)Nc1cccc(-c2nc3ccc(NC(C)=O)cc3s2)c1	hgDAF-12 ag 18.9 | hgDAF12 conf 12.4 | LXR ag 2 inactive
Cc1ccc(SCc2nc3ccccc3[nH]2)cc1	hgDAF-12 ag 14 | hgDAF12 conf 12 | LXR ag 2 inactive
